In the library only some 12% were active in any assay of this set; here they are far more common.
BAZ2B block = inhibitors of human BAZ2B bromodomain; Q9UIF8; AlphaScreen BAZ2B-H3K14Ac peptide displacement; Potency, µM (top dose mostly 114 µM), for inactives: top-dose activity change, negative = inhibition, hits mostly inhibitors; 360,000 compounds, 4.4% hits; also: % is scaled to controls: 0 for no effect and ±100 for the full control effect; nearly all actives have a fitted effect of over 60% in size
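Inhibition is scored as reduced AlphaScreen emission. The BAZ2B/b-H3(5-23)K14Ac complex (50 nM each) in PBS pH 7.4, 0.01% Tween-20 meets compound (up to 110 uM) for 30 min at RT before bead addition.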
Sfp PPTase inh = inhibitors of Bacillus subtilis Sfp phosphopantetheinyl transferase | Q9F4F7 | Biochemical Sfp PPTase activity, qHTS | Potency, µM, inactives show largest response in the series, negative = inhibition, most hits filed as inhibitors | 310,000 compounds, 3.5% hits;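 also: the enzyme is Sfp with the accession as filed and its product quenches rhodamine fluorescence; 0% = enzyme reaction without inhibitor and -100% = no enzyme wells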
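Step 1, compound plus 15 nM Sfp-PPTase, 15 min, room temperature. Step 2, add rhodamine-CoA (5 uM) and BHQ-2-YbbR (12.5 uM). Step 3, read 525/598 nm fluorescence at 0 and 30 min.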
G9a block = G9a (human) methyltransferase inhibition. G9a H3K9 monomethylation, AlphaScreen, 2 h. Potency, µM (doses to about 102 µM), for the others: at the highest dose activity, negative = inhibition, actives largely listed as inhibitors. 350,000 compounds, 8.8% hits; also: % is scaled to controls: 0 for no effect and ±100 for the full control effect; nearly all actives have a fitted effect of over 75% in size
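G9a (20 nM) was preincubated 15 min with compound, then reacted 2 h at room temperature with 500 nM biotin-H3K9 peptide and 20 µM SAM. Monomethyl-H3K9 detected by AlphaScreen using anti-H3K9me1 antibody.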
JMJD2A Tudor = JMJD2A Tudor domain (human) inhibition. AlphaScreen JMJD2A-Tudor / H3K4me3 peptide binding. 390,000 compounds, 4.4% hits. O75164. AID 504339. Potency, µM (highest dose often 114 µM), inactives show at the top dose activity change, negative = inhibition, actives largely listed as inhibitors; also: % is scaled to controls: 0 for no effect and ±100 for the full control effect; nearly all actives have a fitted effect of over 50% in size
Target sequence (O75164 whole entry, looked up, the tested form may be a part): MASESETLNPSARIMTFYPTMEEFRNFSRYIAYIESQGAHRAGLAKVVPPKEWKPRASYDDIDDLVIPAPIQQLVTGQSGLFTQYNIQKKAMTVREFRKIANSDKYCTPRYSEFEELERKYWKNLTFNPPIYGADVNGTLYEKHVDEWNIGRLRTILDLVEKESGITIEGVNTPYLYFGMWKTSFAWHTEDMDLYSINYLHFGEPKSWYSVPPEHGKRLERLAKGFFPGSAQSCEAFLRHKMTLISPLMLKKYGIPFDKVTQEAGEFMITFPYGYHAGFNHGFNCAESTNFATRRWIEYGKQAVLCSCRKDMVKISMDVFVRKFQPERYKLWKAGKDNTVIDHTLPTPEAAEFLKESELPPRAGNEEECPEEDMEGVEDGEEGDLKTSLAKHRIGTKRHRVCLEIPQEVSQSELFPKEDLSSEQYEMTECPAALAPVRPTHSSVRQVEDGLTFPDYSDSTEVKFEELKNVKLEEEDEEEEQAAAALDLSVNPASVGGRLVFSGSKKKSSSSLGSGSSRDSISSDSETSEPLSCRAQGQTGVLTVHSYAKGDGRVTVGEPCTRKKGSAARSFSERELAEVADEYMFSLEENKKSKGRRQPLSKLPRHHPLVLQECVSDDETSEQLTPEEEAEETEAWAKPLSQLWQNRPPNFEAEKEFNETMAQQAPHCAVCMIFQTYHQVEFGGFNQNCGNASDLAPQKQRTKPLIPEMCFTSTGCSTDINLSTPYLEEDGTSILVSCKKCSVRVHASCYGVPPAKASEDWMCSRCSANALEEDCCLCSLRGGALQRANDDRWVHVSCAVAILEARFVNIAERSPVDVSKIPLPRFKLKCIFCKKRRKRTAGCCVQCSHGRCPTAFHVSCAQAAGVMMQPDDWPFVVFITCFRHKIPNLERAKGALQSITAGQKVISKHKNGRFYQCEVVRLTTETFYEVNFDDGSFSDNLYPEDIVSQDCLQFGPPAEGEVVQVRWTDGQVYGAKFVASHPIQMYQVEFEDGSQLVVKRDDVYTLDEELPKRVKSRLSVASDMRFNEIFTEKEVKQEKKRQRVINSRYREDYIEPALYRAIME
HP1b chromo inh = blocks HP1-beta chromodomain binding to methylated histone tails | AlphaScreen HP1-beta / biotin-H3K9me3 peptide binding | Potency, µM (doses to about 114 µM), without a hit: at the highest dose activity change, negative = inhibition, actives largely listed as inhibitors | 390,000 compounds, 0.56% hits; also: nearly all actives have a fitted effect of over 70% in size
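HP1-beta protein (50 nM final) preincubated 30 min at room temperature with biotinylated H3(1-18)K9me3 peptide (50 nM) in PBS pH 7.4, 0.01% Tween-20, then compound added for 30 min. AlphaScreen streptavidin donor/nickel chelate acceptor beads (10 ug/mL final), 30 min dark, luminescence read.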
L3MBTL1 inh = L3MBTL1 (human) inhibition. 230,000 compounds, 0.66% hits. Potency, µM (top dose mostly 57.1 µM), inactives show at the highest dose activity, negative = inhibition, most hits filed as inhibitors. AlphaScreen L3MBTL1–H3K9me1 peptide binding; also: % is scaled to controls: 0 for no effect and ±100 for the full control effect; nearly all actives have a fitted effect of over 60% in size
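First, the protein-peptide complex forms for 30 min at room temperature (L3MBTL1 50 nM, biotinylated H3K9me1 peptide 75 nM). Next, compounds are pin-transferred and incubated 30 min. Finally, AlphaScreen beads are added and read after 30 min.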
The depositor's hits bear a star; ? = inconclusive; / = no result shown; [ ] = another dose, or the depositor's remark. Calls follow the shape of the dose curve; as a rule, active = well fitted curve in the direction sought with a large enough effect; inconclusive = small, poorly fitted or top-dose-only effect, or another doubt; inactive = no such curve, though single readings can be large; an effect the other way counts as inactive or inconclusive. Potency is read from the fitted curve at half-maximal effect.

SMILES	BAZ2B block	Sfp PPTase inh	G9a block	JMJD2A Tudor	HP1b chromo inh	L3MBTL1 inh
CCOC(=O)c1c(NC(=O)c2ccc(OC)c(OC)c2)sc2c1CCCCC2	2%	/	8.9µM*	-15%	-4%	/
Cc1ccc2c(c1)c(C)c(C)n2CC(O)CN1CCCCC1C (stereo not given)	-37%	3%	?	?	-20%	/
COc1ccc(-c2[nH]c(-c3ccc(C(=O)O)cc3)nc2-c2ccccc2)cc1	79µM*	-1%	79µM*	?	19%	0%
NC(=O)CNC(=O)C1CCN(S(=O)(=O)c2ccc(-n3cnnn3)cc2)CC1	-12%	3%	-3%	-5%	7%	/
CNC(=O)c1[nH]cnc1C(=O)NCC(=O)OC(C)(C)C	-30%	24%	?	-8%	45%	6%
COc1ccc(C(C(=O)Nc2ccc(C(C)C)cc2)N(Cc2ccco2)C(=O)CC2NC(=O)NC2=O)cc1 (stereo not given)	40µM*	-17%	8.9µM*	-33%	-2%	/
COc1ccc(OC)c(NC(=O)CSc2nn3c(=O)c(C)nnc3s2)c1	3%	4%	/	?	65%	/
C=CCOC(=O)C(=O)/C=C/c1csc2ccccc12	?	40µM*	?	?	-26%	-21%
Cn1cc(/C=N/NC(=O)COc2ccccc2[N+](=O)[O-])c2ccccc21	-36%	35µM*	11%[59 µM]	-21%	35%	-11%
Cc1ccc(N/N=C2\CS(=O)(=O)N(C)c3ccsc32)cc1	?	-18%	45µM*	-27%	-5%	?
Cc1ccc(C)c(Cn2c(CN(C)Cc3ccccc3)nc3c2c(=O)n(C)c(=O)n3C)c1	-10%	-27%	?	-28%	24%	-2%
COc1ccc(CCN(C)Cc2ccc(OC)c(OCc3ccccc3)c2)cc1OC	?	-14%	?	3.2µM*	-52%	-4%
Cc1ccc(-c2noc(CCC(=O)NCc3ccco3)n2)cc1	?	56µM*	?	-15%	11%	/
N#C/C(=C/c1ccc(-c2cc([N+](=O)[O-])ccc2Cl)o1)C(N)=O	?	-19%	/	-21%	47%	/
O=C(CCc1nc(-c2ccccc2Cl)no1)NCC1CCCO1 (stereo not given)	-13%	1%	-6%	-13%	30%	-7%
Cc1cn(-c2cc(NC(=O)c3ccc(C)c(NC(=O)c4cccc(-c5cn[nH]c(=O)c5)c4)c3)cc(C(F)(F)F)c2)cn1	-38%	16%	14µM*	?	21%	2%
CCn1c(C)nc2cc(C(=O)N/N=C/c3cccc(OC)c3O)ccc21	-16%	22%	79µM*	?	-6%	-28%
O=C(O)CCN1C(=O)/C(=C\c2cccc(OCC(=O)Nc3ccc(Cl)cc3)c2)SC1=S	45µM*	-4%	?	-25%[11.4 µM]	45µM*	-26%
CCOc1ccc(-n2cc(-c3ccccc3)c3c(=O)[nH]cnc32)cc1	?	-9%	45µM*	?	?	/
COc1ccccc1C(=O)NC(=S)Nc1ccc(N2CCCC2)cc1	1%	11%	45µM*	?	?	-1%
CC(=O)c1ccc(N2CCN(C(=O)c3cc4c(s3)-c3ccccc3OC4)CC2)cc1	10%	/	2%[59 µM]	-3%	36%	/
CCC(C)c1ccccc1NC(=O)c1cccc(-n2cnnn2)c1 (stereo not given)	/	/	/	?	5%	3%
CCCCn1c(N)c(N(CCC(C)C)C(=O)C2CC(=O)N(c3ccc4c(c3)OCCO4)C2)c(=O)[nH]c1=O (stereo not given)	-8%	11%	?	-16%	34%[57 µM]	/
CC1(C)CC2CC(C)(CN2Cc2c(O)ccc3ccccc23)C1 (stereo not given)	-9%	-1%	10µM*	-27%	16%	4%
COc1ccc(C(=O)NC(=S)Nc2cccnc2)cc1Cl	-3%	2%	50µM*	?	6%	/
SMILES	BAZ2B block	Sfp PPTase inh	G9a block	JMJD2A Tudor	HP1b chromo inh	L3MBTL1 inh
Cc1ccc(C(=O)Nc2nc(-c3ccco3)c(-c3ccco3)s2)o1	20µM*	/	14µM*	?	50µM*	?
CCOC(=O)c1c(-c2ccccc2)oc2ccc(O)cc12	71µM*	40µM*	-22%[0.501 µM]	-6%	37%	2%[2.29 µM]
CCC(Sc1nnc(-c2ccc(OC)cc2)c(-c2ccc(OC)cc2)n1)C(=O)Nc1cccc(OC)c1 (stereo not given)	-22%	/	?	-26%	2%	/
O=C(Nc1nc2n(n1)C(c1ccc(F)cc1)C=C(c1ccccc1)N2)c1cccc([N+](=O)[O-])c1 (stereo not given)	-11%	/	-42%[59 µM]	1%	48%	/
C[C@]12CC[C@@H](O)C[C@@H]1CC[C@@H]1[C@@H]2CC[C@]2(C)C=CC[C@@H]12	/	26%	29%[59 µM]	/	/	/
Cc1sc2nc(SCC(=O)Nc3ccc(Cl)c(C(=O)O)c3)[nH]c(=O)c2c1C	/	/	/	-19%	20%[57 µM]	/
CCN(CC)C(=O)CC(c1cc(OC)c(OC)c(OC)c1)c1c(O)cc(OC)cc1OC (stereo not given)	1%	19%	18%[12.7 µM]	-21%	35%	/
CCOC(=O)c1c(C)sc(-c2c(-c3cc(C)ccc3C)[nH]c3c2c(=O)[nH]c(=O)n3C)c1O	50µM*	/	?	-27%	10%	/
COc1cc([C@@H]2CC(=O)c3c(O)cc(O)cc3O2)ccc1O	/	-14%	/	/	/	/
O=C(c1ccccc1)N1CCN(CC(O)COc2cccc3ccccc23)CC1 (stereo not given)	0%	4%	-6%[0.501 µM]	-14%	37%	7%[2.29 µM]
O=C1CCC/C(=N/Nc2ccc(Cl)cc2)C1	45µM*	20µM*	4.5µM*	45µM*	?	-22%
Cc1c(C(=O)Nc2cccc(C(F)(F)F)c2)sc2nc3n(c(=O)c12)CCCC3	-1%	/	3.5µM*	-14%	43%	/
Cc1ccc2c(c1)c1c(n2CC(O)CN2CCC(C)CC2)CCCC1 (stereo not given)	?	-17%	?	40µM*	-25%[57 µM]	?
Cc1occc1C(=O)Nc1ccc(S(=O)(=O)N2CCN(C)CC2)cc1	4%	-4%	56µM*	-19%	23%	-5%
Cc1ccnc(Nc2nc(-c3ccc(O)c(O)c3)cs2)c1	40µM*	50µM*	28µM*	56µM*	?	-9%
COC(=O)c1ccc2c(=O)[nH]c(CSc3nc(-c4ccc(F)cc4)cs3)nc2c1	-6%	-1%	?	-6%	6%	-8%
O=C(NNC(=S)Nc1ccc(F)c(Cl)c1)C1CC1	6%	23%	?	-11%	50%	6%
CCOC(=O)N1CCN(C(=S)NC(=O)c2cc(Br)ccc2Cl)CC1	-15%	31%	?	-12%	7%	-7%
O=C(CNC(=O)c1ccccc1)c1ccccc1	-32%	/	19%[2.33 µM]	-23%	36%	14%
COc1cc(/C=C2\SC(=S)N(c3cccnc3)C2=O)ccc1O	?	-25%	-49%[59 µM]	-31%	34%	/
CCCC(=O)C1C(=O)CC(C)(C)C(c2cc(C)no2)C1=O (stereo not given)	-11%	1%	?	50µM*	10%	10%

Screening data as filed in PubChem BioAssay.
